# Screening results: PubChem BioAssay, National Center for Advancing Translational Sciences (NCATS)
# In the library only some 19% were active in any assay of this set; here they are far more common.
# HT1080NT lethal – qHTS for induction of synthetic lethality in tumor cells producing 2HG: qHTS for the HT-1080-NT fibrosarcoma cell line; HT-1080-NT fibrosarcoma viability, CellTiter-Glo ATP luminescence, 48 h; Potency, µM (doses to about 46.1 µM), without a hit: at the top dose activity, negative = less viability, hits mostly cytotoxic; 360,000 compounds, 1.6% hits;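 note: NT is the 2HG producing partner of a matched IDH1 knockdown line; 0% = DMSO-treated cells and -100% = media-only wells without cells; nearly all actives have a fitted effect of over 55% in size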
#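 Read-out is CellTiter-Glo luminescence after 10 minutes at room temperature, following 48 hours' compound treatment of HT-1080-NT cells (750 cells/well, RPMI, 5% FBS, 37 degrees C).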
# HT1080 IDH1KD tx – qHTS for induction of synthetic lethality in tumor cells producing 2HG: qHTS for the HT-1080-IDH1KD cell line; 360,000 compounds, 2% hits; Potency, µM (doses to about 46.1 µM), for inactives: at the highest dose activity, negative = toxicity, actives largely listed as cytotoxic; HT-1080 IDH1 knockdown viability, ATP luminescence, 48 h;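 note: 0% = DMSO wells and -100% = cell-free medium wells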
#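 HT-1080-IDH1KD cells (IDH1 knocked down), 750/well in RPMI with 5% FBS, treated with compound 48 h at 37 degrees C. Viability by CellTiter-Glo luminescence, normalised to DMSO and no-cell wells; concentration-response curves classed.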
# KB-V1 MDR tox – qHTS assay for MDR1-selective chemotherapeutics: Primary screen using the drug-selected MDR subline cells KB-V1 | 400,000 compounds, 3.4% hits | KB-V1 MDR cells viability, CellTiter-Glo, 72 h | Potency, µM (series often up to 46.1 µM), usual class: cytotoxic; note: nearly all actives have a fitted effect of over 60% in size
#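 qHTS viability screen in drug-selected KB-V1 MDR cells: 72 h compound treatment at 37 degrees C, ATP luminescence end point.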
# KB-3-1 tox – qHTS assay for MDR1-selective chemotherapeutics: Primary screen using the parental adenocarcinoma cell KB-3-1 | Potency, µM (doses to about 46.1 µM), hits mostly cytotoxic | 400,000 compounds, 1.4% hits | KB-3-1 viability, CellTiter-Glo ATP luminescence, 72 h; note: nearly all actives have a fitted effect of over 60% in size
#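 Screening of KB-3-1 cells (DMEM, 10% FBS, phenol-red free) ran from lowest to highest compound concentration; after 72 h at 37 °C viability was read luminescently and curves fitted.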
# TDP1 cell noCPT – qHTS for Inhibitors of human tyrosyl-DNA phosphodiesterase 1 (TDP1): qHTS in cells in absence of CPT. DT40 Tdp1-/- hTDP1 cells, no CPT, ATP luminescence, 48 h. AID 686978, 2013. 420,000 compounds, 15% hits. Potency, µM (highest dose often 46.2 µM), for the others: top-dose activity change, negative = growth inhibition, most hits filed as inhibitors; note: nearly all actives have a fitted effect of over 55% in size
#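 Stably hTDP1-transfected Tdp1-null chicken DT40 cells were treated with library compounds minus camptothecin and grown for at least 48 hr at 37 °C, after which cellular ATP was quantified by luminescence.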
# TDP1 cell CPT – qHTS for Inhibitors of human tyrosyl-DNA phosphodiesterase 1 (TDP1): qHTS in cells in presence of CPT; chicken DT40 Tdp1-/-;hTDP1 cells + 20 nM CPT, ATP luminescence, 48 h; Potency, µM (titrated, usually from 46.2 µM), without a hit: at the highest dose activity change, negative = growth inhibition, usual class: inhibitors; 420,000 compounds, 12% hits; AID 686979, 2013; note: nearly all actives have a fitted effect of over 55% in size
#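 Cell growth measured by CellTiter-Glo luminescence after a minimum 48 h, 37 C compound exposure with 20 nM CPT in Tdp1-knockout DT40 cells stably expressing hTDP1, seeded 400/well; qHTS titration format.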
# * marks the source's active call; other numbers are inactive results; i = inactive; ? = inconclusive; nt = no result given. Calls come from the whole dose curve; as a rule, active = well fitted curve in the direction sought with a large enough effect; inconclusive = small, poorly fitted or top-dose-only effect, or another doubt; inactive = no such curve, though single readings can be large; an effect the other way counts as inactive or inconclusive. Unless noted, % is set by controls: 0 for no effect and ±100 for the full control effect; potency is the fitted concentration of half-maximal effect.
SMILES,HT1080NT lethal,HT1080 IDH1KD tx,KB-V1 MDR tox,KB-3-1 tox,TDP1 cell noCPT,TDP1 cell CPT
Cc1ccc(S(=O)(=O)CCC(=O)N2CCc3ccccc32)cc1,1%,0%,21µM*,i,7%,-6%
COc1ccccc1N1CCN(C(=O)C2CCN(S(=O)(=O)c3ccc4c(c3)CC(C)N4C(=O)C3CC3)CC2)CC1 (stereo unspecified),-9%,-7%,i,i,?,?
COc1cc(C(=O)Nc2cccc(-c3nc4cc(C)ccc4o3)c2)cc(OC)c1OC,-7%,-3%,i,i,?,23µM*
CCOC(=O)c1sc2nc(C)nc(NCc3ccc(Cl)cc3)c2c1C,?,?,?,?,21µM*,12µM*
COc1ccc(S(=O)(=O)N2CCOCC2)cc1NC(=O)c1ccncc1,22%,12%,i,i,-1%,-2%
O=C(CSc1nc(C2CC2)nc2ccccc12)N1c2ccccc2Sc2ccc(C(F)(F)F)cc21,-3%,-10%,18µM*,?,23µM*,8.2µM*
COC(=O)c1ccc(NC(=O)CSc2cn(CC(=O)N3CCCCCC3)c3ccccc23)cc1,nt,nt,nt,nt,18µM*,?
COc1cc(/C=N/NC(=O)c2cccnc2)ccc1OS(=O)(=O)c1cc(C)ccc1C,-27%,-23%,i,i,23µM*,?
CCN(CC(=O)NCc1ccc(Cl)cc1)C(=O)CNS(=O)(=O)c1ccc(NC(C)=O)cc1,7%,2%,nt,nt,0%,-24%
Oc1ccc(Nc2ccnc3cc(Cl)ccc23)cc1,-11%,-24%,i,i,21µM*,?
Cc1cc(NC(=O)Cc2ccccc2C)no1,-12%,-4%,i,i,-23%,23µM*
Cc1cc(C)c(NC(=O)CSc2nnc(SCC(=O)Nc3c(C)cc(C)cc3C)n2N)c(C)c1,11%,7%,i,i,?,15µM*
COc1ccccc1OCc1ccc(C(=O)c2ccccc2)cc1,-17%,-1%,i,i,?,-15%
O=C(CC1(O)C(=O)N(C/C=C/c2ccccc2)c2ccccc21)c1ccccn1 (stereo unspecified),?,10µM*,?,?,0.89µM*,1.3µM*
O=C(Nc1ccc2ccccc2c1)Nc1nnc(-c2ccc(F)cc2)s1,nt,nt,i,?,nt,nt
COc1ccc(NS(=O)(=O)c2ccc(OC)c(NC(=O)CCC3CCCCC3)c2)cc1,-1%,10%,12µM*,i,?,-25%
Nc1c(C(=O)Nc2cccc(F)c2)c2ccccn2c1C(=O)c1ccccc1,nt,nt,i,i,-21%,-16%
Cc1cnc(-n2ncc(C(=O)NCCN3CCOCC3)c2-c2cccs2)nc1-c1ccc(F)cc1,nt,nt,nt,nt,-29%,9%
CCCN(C(=O)COc1cc(=O)n(CC)c2ccccc12)c1ccc(C(C)C)cc1,nt,nt,13µM*,?,10µM*,16µM*
COc1cccc(Oc2nc(C)nc3c2oc2ccccc23)c1,nt,nt,i,i,?,-21%
CCCCOc1ccc(OCCNC(=O)c2ccco2)cc1,1%,?,?,?,16µM*,?
CCOC(=O)c1ccc(CN(Cc2ccc(F)cc2)S(=O)(=O)c2cc(C(=O)Nc3ccccc3CC)ccc2F)cc1,nt,nt,nt,nt,-14%,?
O=C(CSc1nc(C2CCCCC2)n(-c2ccccc2)n1)NCCN1C(=O)CSC1=O,3%,-3%,i,i,-27%,-18%
O=C(O)C1CCC2CCCC21 (stereo unspecified),?,17%,i,i,-9%,0%
O=C(Nc1nnc([C@@H]2C[C@H](O)[C@@H](CO)O2)s1)NC1CCCCC1,22%,13%,i,i,-5%,-11%
SMILES,HT1080NT lethal,HT1080 IDH1KD tx,KB-V1 MDR tox,KB-3-1 tox,TDP1 cell noCPT,TDP1 cell CPT
COc1ccc(C)c2sc(N(CCCN(C)C)C(=O)c3ccc(S(=O)(=O)N4CCc5ccccc5C4)cc3)nc12,?,?,10µM*,?,2.3µM*,2.9µM*
O=C(NCCN1CCC(n2c(=O)[nH]c3ccccc32)CC1)c1cccc2c1-c1ccccc1C2=O,14%,6%,i,i,21µM*,?
CS(=O)(=O)c1ccccc1C(=O)N(CCC1=CCCCC1)c1c(N)n(Cc2ccccc2)c(=O)[nH]c1=O,0%,-11%,i,i,?,29µM*
Nc1nnc2cc(Cl)ccc2n1,-24%,-7%,i,i,-23%,?
COc1cc(C(=O)Nc2ccc(N3CCN(C(=O)c4ccc(C)cc4)CC3)cc2)cc(OC)c1OC,-25%,0%,i,i,15µM*,21µM*
COc1ccc(Cl)cc1NC(=O)Cn1c(=O)oc2cc(S(=O)(=O)N3CCCCCC3)ccc21,nt,nt,i,i,16µM*,?
COc1ccccc1N(CC1CO1)S(=O)(=O)c1ccccc1 (stereo unspecified),-12%,-16%,i,i,?,?
O=C(Nc1ccccc1N1CCCCC1)c1ccc(F)cc1,0%,-5%,i,i,?,?
Cc1c(-c2nc(N)nc(Nc3ccccc3)n2)oc2ccccc12,?,?,?,i,16µM*,?
CCCc1cc(C(=O)N/N=C/c2ccc(C)o2)c2ccccc2n1,?,21µM*,?,?,?,?
[O-][N+](=Cc1ccccc1)CC1(O)CCCCC1,-1%,-6%,i,i,-10%,0%
O=C(CN1C(=O)COc2ccc(S(=O)(=O)N3CCCC3)cc21)N1CCN(c2ccccc2F)CC1,nt,nt,i,i,nt,nt
Cn1nc(C(C)(C)C)cc1C(=O)N1CCCCC1c1cc(C(=O)NCc2ccc(F)cc2)no1 (stereo unspecified),-24%,?,4.1µM*,?,13µM*,21µM*
